Data: ChEMBL document CHEMBL3988442, “University of Dundee, Small-Polar-MMV Screening Library” (2021)
In all, about 48,000 compounds went through this assay and about 13,000 (27%) showed an effect of 50% or more. The list shows a part of the results.

System: Wolbachia pipientis
Test: Anti-Wolbachia Cell-Based Screen
Format: functional
Set-up: scale not given: in the data most compounds retested in dose-response had high values
Settings: 5 µM

SMILES | Percent Effect
CN1CCC(NCC2(O)CCCN(Cc3ccccc3F)C2=O)CC1 (stereo unspecified) | -22.31%
O=S(=O)(c1cccc(Cl)c1)N1CCCC(Cn2cncn2)C1 (stereo unspecified) | -2.672%
COc1cccc2c1OCC(C(=O)N1CCN(S(=O)(=O)N(C)C)CC1)C2 (stereo unspecified) | -34.53%
CN(CCc1ccccn1)[C@@H]1CCN(c2cc(C(N)=O)ccn2)C[C@H]1O | -0.6803%
Cc1ccc(CN(C)C(=O)NCC(C)(C)CCS(C)(=O)=O)s1 | -3.781%
CC(C)[C@H]1COC(=O)N1Cc1nncn1C(C)C | 9.429%
CCC(=O)N1CCN(C(=O)CCn2cccn2)CC1 | 5.19%
CNC(=O)CN1CC[C@H]2CN(C(=O)c3cccc(C)c3)C[C@H]2C1.O=C(O)C(F)(F)F | 104.9%
O=C([C@H]1COC[C@H]2CN(C3CCOCC3)C[C@H]21)N1CCCCO1 | 5.01%
O=C(CN1CCOC(c2ccc(Cl)c(Cl)c2)C1)NCc1ccco1 (stereo unspecified) | -33.51%
O=C([C@@H]1COC[C@H]2CN(CC3CCCC3)C[C@H]21)N1CCOCC1 | -6.22%
Cc1c[nH]c(CN(C)C(=O)C2CC(=O)N(Cc3ccncc3)C2)n1 (stereo unspecified) | -14.3%
CN1CCC(NC(=O)NCc2csc(Br)c2)CC1 | -1.868%
CC(=O)N(CCC(=O)NC1(C#N)CCC1)Cc1ccccc1 | -20.67%
CC(C)(C)c1n[nH]c(C2CN(C(=O)c3ccsc3)CCO2)n1 (stereo unspecified) | -3.296%
NC(=O)c1cnn2c(C3CCN(CCO)CC3)ccnc12 | 128.9%
CNC(=O)c1cccc(NCC(=O)Nc2cc(C)nn2C)c1C | 11.4%
CCc1ncc2c(n1)CN(Cc1cn3ccsc3n1)CC2 | 20.43%
CCCc1nnc(N2CCN(Cc3ccccc3OC)CC2)o1 | 96.58%
Cc1cc(C(=O)N2CCCC(n3cncn3)C2)c(C)n1C1CC1 (stereo unspecified) | 0.2394%
O=C(O)C(F)(F)F.O=C(c1cnccn1)N1CC2(CCN(Cc3ccsc3)C2)C1 | 96.61%
Cc1nc2nc(C)c3c(=O)n(-c4ccn[nH]4)ccc3n2n1 | 1.096%
O=C(C1CCOCC1)N1CCC2(CCC(C(=O)N3CCCC3)O2)CC1 (stereo unspecified) | -2.84%

SMILES | Percent Effect
F[C@@H]1CN(CC2CC2)C[C@@H]1OCc1nc2cnccc2[nH]1 | 0.2441%
Cc1nc(C)n(C2CCCN(C(=O)CCc3ccncc3)C2)n1 (stereo unspecified) | 4.522%
CC(C)C(NC(=O)Cn1nc2c(cc1=O)CCCC2)C(=O)O (stereo unspecified) | 113%
Cc1cc(C(=O)N2C[C@@H]3CCCO[C@@H]3[C@H](N3CCOCC3)C2)c(C)[nH]1 | 5.404%
Cl.Cl.Clc1cccc(C[C@@H]2NCCC[C@@H]2Nc2ccccc2)c1 | 167.6%
Cc1noc(C(C)C)c1C(=O)NCCCN1CCCCCC1=O | 122%
N#CCCN(C(=O)COC1CCCC1)C1CC1 | -11.78%
Cc1ccc(N2CCCC3(COCCN(c4nccs4)C3)C2)nn1.O=C(O)C(F)(F)F.O=C(O)C(F)(F)F (stereo unspecified) | -0.6863%
CN(C)CCOCC1CN(C(=O)c2ccsc2)Cc2ccnn2C1.O=C(O)C(F)(F)F.O=C(O)C(F)(F)F (stereo unspecified) | -7.951%
CC(C(=O)N1CCCC1)N1CCC(c2nccn2Cc2cscn2)CC1 (stereo unspecified) | 9.079%
CCc1cc(NCCC(F)(F)F)nc(N2CCOCC2)n1 | -15.1%
Cc1cc(CN(C)Cc2ncc(-c3ccccc3)o2)no1 | 85.66%
Cc1ncc(CN(C)C(=O)Nc2cccc(N3CCOC3=O)c2)s1 | -2.518%
Cc1ccc2c(c1)C1(CCNCC1)CC2OCC1CC1 (stereo unspecified) | 7.08%
NC(=O)C1CCCN(Cc2ccc(C(=O)Nc3cnns3)cc2)C1 (stereo unspecified) | 103.7%
Cc1ccccc1-c1cc(NC(=O)Cn2ccccc2=O)n(C)n1 | -15.16%
CNc1cncc(C2CCCN2C(=O)Cn2ccnc2C)n1 (stereo unspecified) | 100.6%
CCC(=O)NCC(=O)N(C)C(c1ccc(Cl)cc1)c1cccnc1 (stereo unspecified) | 138.5%
CCCNC(=O)C(C)Nc1cccc(Oc2ccc(C#N)cn2)c1 (stereo unspecified) | -3.4%
CCN1CC(C(=O)N2CC(Oc3ccccc3Cl)C2)CCC1=O (stereo unspecified) | -27.16%
Cc1nc(CN2CCC3(CCCN(Cc4cccnc4)C3)C2=O)cs1.O=C(O)C(F)(F)F.O=C(O)C(F)(F)F.O=C(O)C(F)(F)F (stereo unspecified) | 115.5%
COCC(C)NC(=O)c1cncc(Br)c1 (stereo unspecified) | 15.5%
Cc1ccnc(C(NC(=O)c2ccc(O)nc2C)C2CC2)n1 (stereo unspecified) | 19.85%

SMILES | Percent Effect
CC(=O)N1CC2(CCN(S(=O)(=O)N(C)C)CC2)C2(CCNC2=O)C1 (stereo unspecified) | -32.61%
CCOc1cc(C(=O)N(C)C)ccc1NC(=O)c1ccsc1 | -5.987%
COC(=O)c1cc(NS(=O)(=O)c2cn(C)cn2)c(F)cc1F | -3.496%
Cc1nc(C)n(CC2CN(CCn3cccn3)CCO2)n1 (stereo unspecified) | 6.801%
O=C(O)C(F)(F)F.O=S(=O)(c1cccs1)N1CC[C@@H](O)[C@@H]1Cc1ccncc1 | 6.31%
COCCN1CCN(C(=O)c2ccc(C)cc2F)[C@H]2CS(=O)(=O)C[C@H]21 | 8.657%
COCCc1noc(CN(C)C(=O)C2COc3ccccc3C2)n1 (stereo unspecified) | -1.856%
CCN(Cc1noc(CC(C)C)n1)Cc1ccccc1OCC(=O)O | 3.118%
CC(=O)c1cccc(NC(=O)CN2CCCCC2C)c1 (stereo unspecified) | -9.973%
CCO[C@H]1CN(C(=O)c2ccc3c(c2)OCO3)[C@@H]2COC[C@H]12 | 0.5362%
CC(=O)N1CCOC(c2c(C(=O)NCCN(C)C)sc3ccccc23)C1 (stereo unspecified) | 169.5%
CN1CCC(CN2CCC3(CCCN(Cc4ccoc4)C3)C2=O)CC1.O=C(O)C(F)(F)F.O=C(O)C(F)(F)F (stereo unspecified) | 107.1%
Cc1nc(-c2c(-c3ccccc3)ncn2CCCN2CCOCC2)c[nH]1 | -4.456%
Cn1cccc1CNC(=O)CCCc1nnc2ccccn12 | 14.24%
CC(C)C(=O)NC(Cc1cc(N(C)C)nc(C2CC2)n1)c1ccccc1 (stereo unspecified) | 86.08%
CN(CCCc1cnn(C)c1)C(=O)C1CCCN(C2CCCC2)C1 (stereo unspecified) | -4.141%
c1cc2nc(C3CCNCC3)nn2cc1NC1CCC1 | 109.6%
CC(=O)N1CCCC2(C1)CN(C(=O)C1CCCCC1)CCO2 (stereo unspecified) | -22.57%
Cc1oc(C(C)C)cc1C(=O)N1CCN(c2cnn(C)c(=O)c2)CC1 | -13.93%
CNC(=O)c1cc2c(nc1N(C)C)CCN(S(=O)(=O)CC(C)C)CC2.O=C(O)C(F)(F)F | -14.6%
Cn1ccc(C(=O)NC2CCC23CCN(Cc2cccnc2)CC3)c1.O=C(O)C(F)(F)F.O=C(O)C(F)(F)F (stereo unspecified) | 0.1855%
O=C(NCCCNc1ccc(C(F)(F)F)cn1)c1ccc(F)cc1F | 139.7%
Cc1cccc(Nc2nccnc2C2CCCN(CC(=O)N(C)C)C2)n1 (stereo unspecified) | 110.8%

SMILES | Percent Effect
O=C(COCC1CC1)Nc1ccn(Cc2cccc3cccnc23)n1 | -5.086%
Nc1ncc(-c2cccc(NC(=O)[C@@H]3CCCCN3)c2)cn1 | 116.6%
COc1ccc(CN2CCO[C@H]3[C@H](OCCN4CCCC4)CC[C@@H]32)cc1.O=C(O)C(F)(F)F.O=C(O)C(F)(F)F | 97.25%
COCC(=O)N1CCN(C(=O)C2CCCCC2)[C@@H](C(=O)OC)C1 | -2.41%
CS(=O)(=O)CCC(=O)NC1CC(c2ccccc2Cl)C1 (stereo unspecified) | -3.689%
CCN1CCC2(CN(C(C)=O)CC23CCN(CC2CC2)CC3)C1=O.O=C(O)C(F)(F)F (stereo unspecified) | -51.48%
O=C(c1cnc2ccccn12)N1CCCC(c2ccn[nH]2)C1 (stereo unspecified) | 107.7%
Cc1ccc(CCNc2nc(-c3ccncc3)nc3c2CCNCC3)o1 | -0.1721%
Cn1ccc(N2CCCC(NC(=O)c3ccsc3)C2=O)n1 (stereo unspecified) | -23.95%
CCOCC(=O)N1CCC2(CC1)COCCN2CCN(C)C.O=C(O)C(F)(F)F.O=C(O)C(F)(F)F | 122.8%
COc1cc(CNc2nc3c(c(=O)[nH]2)CCNC3)cc(OC)c1OC | -8.828%
Fc1ccc(OC2CCN(CCn3cncn3)CC2)cc1 | 1.97%
CN(C(=O)CN1CCC(c2cc3ccccc3[nH]2)CC1)C(C)(C)C#N | -0.1259%
Fc1ccc(C2(NCc3noc(C4CC4)n3)CCC2)cc1 | 7.462%
Cc1cc(C(=O)N2CCCCC2c2nc(C)cs2)[nH]n1 (stereo unspecified) | 5.063%
O=C(NCC1CC1)C1CCC2(CCN(C(=O)c3ccco3)CC2)O1 (stereo unspecified) | 87.87%
Cc1ncccc1OC1(C(=O)NCCc2ccccn2)CCNCC1 | -3.101%
CN(C)C(=O)N[C@H]1CN(C2CCOCC2)[C@@H]2CCCO[C@H]12.O=C(O)C(F)(F)F | 16.52%
COCCN1C[C@H]2CCN(C(C)=O)CC[C@H]2S1(=O)=O | -12.61%
CC(C)(NS(C)(=O)=O)c1nc(-c2ccncc2)no1 | 92.68%
Cc1nc(NCc2noc(C3CCCO3)n2)c2ccsc2n1 (stereo unspecified) | 190.8%
CNC(=O)c1ccc(NC2CCN(CC(F)(F)F)C2=O)cc1Cl (stereo unspecified) | 5.324%
